From PubChem BioAssay
SKKanGAS inh: SKKanGAS growth inhibition; S. pyogenes SKKanGAS, kanamycin growth, BacTiter-Glo, 6 h; inhibition, % at 7.5 µM; actives 1.3% (n = 300,000);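 active means mean replicate score, as percent of positive control median, at least 50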;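 further: strain carries kanamycin resistance gene driven by streptokinase promoter and grows in 40 µg/ml kanamycin; loss of luminescence reflects streptokinase promoter inhibition or plain growth inhibition; 0% = median of DMSO wells and 100% = positive control at its reference dose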
Platelet DG rel: modulates dense granule release in human platelets; actives 0.22% (n = 300,000); AID 1663; human platelet-rich plasma, SFLLRN dense granule ATP release, luminescence; inhibition, %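 (compounds screened at 7.5 µM in platelet-rich plasma)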;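 active means mean replicate score, as percent of positive control, at or above 50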
WT yeast gro inh: growth inhibition of WT yeast, mitochondrial fusion screen. mitochondrial fusion phenotypic screen, WT strain. inhibition, % at 10 µM. actives 2.1% (n = 190,000). AID 1362; in the data active means inhibition above about 58%; tested in S. cerevisiae
PHOSPHO1 inh: blocks human PHOSPHO1 phosphatase activity | Q8TCT1 | recombinant PHOSPHO1, absorbance phosphatase assay | inhibition, % at 13.3 µM | actives 1.1% (n = 290,000) | AID 1565; in the data active means inhibition above about 60%
Target sequence (Q8TCT1 whole entry, looked up): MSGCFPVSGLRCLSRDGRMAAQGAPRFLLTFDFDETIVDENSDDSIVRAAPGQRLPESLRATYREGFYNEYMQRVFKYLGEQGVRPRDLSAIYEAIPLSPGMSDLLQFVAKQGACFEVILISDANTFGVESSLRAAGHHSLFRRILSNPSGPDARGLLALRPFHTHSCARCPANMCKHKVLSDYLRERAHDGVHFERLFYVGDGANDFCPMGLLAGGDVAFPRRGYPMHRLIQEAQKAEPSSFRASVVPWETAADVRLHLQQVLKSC
Rtt109 HAT inh: blocks Candida albicans Rtt109/Vps75 acetyltransferase activity; Q5AAJ8; purified Rtt109/Vps75, ThioGlo CoA-SH fluorescence, 4 h; inhibition, % at 34.9 µM; actives 0.16% (n = 330,000); AID 540336;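 active means inhibition of at least 50% in every replicate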
Target sequence (Q5AAJ8 whole entry, looked up): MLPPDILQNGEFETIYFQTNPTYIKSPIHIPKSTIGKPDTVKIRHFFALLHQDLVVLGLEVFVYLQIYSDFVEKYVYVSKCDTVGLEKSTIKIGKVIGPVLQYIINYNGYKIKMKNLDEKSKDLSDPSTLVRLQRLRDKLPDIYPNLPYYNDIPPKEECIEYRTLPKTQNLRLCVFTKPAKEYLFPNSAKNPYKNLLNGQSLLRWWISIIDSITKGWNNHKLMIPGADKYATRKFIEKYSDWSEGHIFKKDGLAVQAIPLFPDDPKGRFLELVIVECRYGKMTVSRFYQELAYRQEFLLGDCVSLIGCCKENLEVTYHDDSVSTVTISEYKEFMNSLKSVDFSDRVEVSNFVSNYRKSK
TPT1 inh: inhibitors of Candida albicans tRNA 2'-phosphotransferase TPT1; recombinant caTPT1, FP RNA substrate dephosphorylation; inhibition, % at 5 µM; actives 0.81% (n = 300,000); AID 1962;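 active means inhibition above the mean of all tested compounds plus 3 SD, set per screening campaign, cut at about 24% in these data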;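 further: plate controls were DMSO alone for no effect and ferristatin control at 100 nM for full effect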
An asterisk follows results filed as active; . = no result given. The list is not random: actives were taken first. Their share in the collection is about 3.9%.

SMILES | SKKanGAS inh | Platelet DG rel | WT yeast gro inh | PHOSPHO1 inh | Rtt109 HAT inh | TPT1 inh
CC(C)C(=O)NC(c1ccc(Cl)cc1Cl)c1ccc2cccnc2c1O (centres undefined) | 81* | -3 | . | 14 | -2 | -3
O=C(O)c1ccc(C[n+]2c(-c3ccccc3)csc2Nc2ccccc2)cc1 | 8 | 3 | 12 | -9 | 18 | -1
Cc1csc(NC(=O)c2c(O)c3cccc4c3n(c2=O)CCC4)n1 | . | . | . | -19 | . | .
CCCCC(=O)NC(c1cccs1)c1cc(Cl)c2cccnc2c1O (centres undefined) | 67* | -4 | -16 | 48 | 0 | -5
CC(NC(=O)c1ccc(C(F)(F)F)cc1)C(c1ccccc1)N1CCOCC1 (centres undefined) | -26 | -1 | -3 | 63* | . | 0
CC(C)CNC(=O)/C=C/C=C/c1ccc2c(c1)OCO2 | . | . | . | . | -5 | .
CC(C)c1ccc(CN2CCN(C(=O)CCl)CC2)cc1 | . | . | 4 | 62* | 12 | .
O=C(c1cccc(NS(=O)(=O)c2ccc(Br)cc2)c1)N1CCN(c2ccccc2O)CC1 | . | . | . | . | 7 | .
CC1CCC(C(=O)c2c(O)c3ccccc3oc2=O)CC1 (centres undefined) | 53* | -5 | 12 | 0 | -9 | 2
CCc1ccc(CNc2ccc3c(c2)ncn3C(C)(C)C)cc1 | 57* | 7 | . | 19 | 7 | 0
Cc1ccc([N+](=O)[O-])cc1S(=O)(=O)Nc1ccc(C(=O)NCC2CCCO2)cc1 (centres undefined) | . | . | . | . | 1 | .
O=C(COC(=O)COc1ccc(Cl)cc1)NC1CCCCCC1 | . | . | . | . | 2 | .
CSCc1nnc(NC(=O)c2ccc(S(=O)(=O)N(C)C)cc2)o1 | -2 | 2 | -3 | 26 | . | 1
O=C(Nc1ccc(OC(F)F)c(Cl)c1)c1ccccn1 | -5 | 8 | 7 | 21 | -9 | -5
O=C(Nc1cccc(Cl)c1)c1nc[nH]c1C(=O)N1CCN(c2ccccc2)CC1 | . | . | . | . | -6 | .
Fc1ccc(CNC(=S)Nc2ccc(Cl)cc2)cc1 | 27 | 1 | 23 | 4 | -2 | -3
COc1ccc(S(=O)(=O)Nc2cc(Sc3ncn[nH]3)c(O)c3ccccc23)cc1 | . | . | 94* | 98* | . | .
CCOc1ccc(S(=O)(=O)N2CCN(C(=O)c3cc4c(s3)CCCC4)CC2)cc1 | 9 | -3 | 63* | -4 | -6 | -4
COc1ccc(-n2ncc3c(=O)n(CC(=O)NC(C)C)cnc32)cc1 | -8 | -1 | . | 8 | 7 | -4
CCN(CC(=O)Nc1ccccc1C(F)(F)F)C(=O)CCc1c(C)[nH]c(=O)c(C#N)c1C | 0 | 65* | . | 39 | 11 | -5
Cc1cccc(Oc2nc(-c3ccccn3)nc3ccccc23)c1 | 98* | -6 | . | 51 | 8 | 2
Cc1ccc(OCc2nnc(SCCN3CCOCC3)n2C)cc1 | 6 | 10 | -1 | 74* | 7 | 3
Cc1ccccc1OCC(O)COc1ccccc1C | . | . | . | . | -1 | .
COc1cc(C2NC(=O)C(C#N)=C(Nc3cccc(C)c3)S2)ccc1O (centres undefined) | 2 | -2 | . | 38 | 147* | 2
CC(C)(C)OC(=O)C[C@H]1C/C=C\C[C@H](CC(=O)N(CCO)Cc2ccccc2)C(=O)N[C@@H](c2ccccc2)COC1=O | . | . | . | . | 0 | .
SMILES | SKKanGAS inh | Platelet DG rel | WT yeast gro inh | PHOSPHO1 inh | Rtt109 HAT inh | TPT1 inh
CCN1/C(=C2/OC(=S)N(C)C2=O)Sc2ccccc21 | . | . | 9 | 6 | 9 | .
Cc1ccc(Nc2cc(C)nn2-c2nc(C)cc(=O)[nH]2)cc1 | 92* | -4 | 17 | 28 | 13 | -7
Fc1ccc(NC(=S)Nc2ccc(Br)cc2)cc1 | 2 | 23 | 25 | -10 | 55* | -4
CCCSc1nnc(NC(=O)CSc2sc3c(O)cc(=O)[nH]c3c2C#N)s1 | 26 | 2 | . | 19 | 18 | 18
Cc1nn(C)c(Sc2ccccc2N)c1[N+](=O)[O-] | 9 | 3 | -14 | -46 | 153* | 1
CCN(CC)CCNC(=O)c1ccc(NC(=O)COc2ccc3c(c2)CCC3)cc1 | . | . | . | . | 1 | .
CCOc1cccc2cc(C(=O)NCc3ccc(Cl)cc3)c(=N)oc12 | 7 | 41 | . | 13 | 13 | 0
COc1ccccc1Cn1c(/C=C/c2ccccc2)nc2ccccc21 | 15 | -5 | 79* | -24 | -2 | -4
O=C(COc1c(Br)cc(Br)cc1Br)N/N=C/c1ccco1 | . | . | . | -21 | -1 | .
CCCCCC[n+]1c(-c2ccccc2)csc1Nc1ccccc1 | -4 | -13 | 69* | -3 | 0 | 1
O=C(Nc1ccc(OCC(F)(F)C(F)F)c(C(F)(F)F)c1)c1ccc(Cl)cc1 | 92* | 0 | . | . | 8 | -2
O=C(O)c1ccc(/C=C2/SC(=S)N(Cc3ccccc3)C2=O)cc1 | 5 | 13 | . | . | -3 | .
COCCCNC(=O)Cc1ccc(S(=O)(=O)N2CCOCC2)s1 | . | . | . | . | -10 | .
CCOc1ccc(OCC(=O)c2c(O)c3ccccc3oc2=O)cc1 | 0 | -3 | 11 | 68* | 15 | -3
COc1cc(SC)ccc1C(=O)Nc1c(C)cccc1C | -1 | 6 | 12 | 37 | -5 | -1
Cc1ccc(S(=O)(=O)NCC(=O)OCC(=O)N2N=C(c3ccc(Cl)cc3)CC2c2ccco2)cc1C (centres undefined) | 70* | 1 | 9 | 3 | -3 | -2
C[C@@H](C(=O)Nc1ccc(OC(F)F)c(Cl)c1)N1C(=O)C2CC=CCC2C1=O (some centres undefined) | . | . | . | . | 0 | .
CC12CCC(=O)C=C1CCCC2=O (centres undefined) | . | . | . | . | 0 | .
CC(=O)/C(=N/Nc1ccc(Br)cc1)N1CCCc2ccccc21 | 51* | 8 | . | 3 | -1 | -3
CCOC(=O)C1CCN(CC(=O)Nc2cc(C)nn2-c2nc3ccccc3s2)CC1 | -2 | 1 | 74* | 7 | 1 | .
CN(C)S(=O)(=O)c1cccc(NC(=O)C2CCN(S(=O)(=O)c3cccs3)CC2)c1 | . | . | . | . | 13 | .
Cc1noc(/C=C/N(C)C)c1S(=O)(=O)N1CCC(C(=O)NC(C)(C)C)CC1 | -4 | 9 | . | 44 | 17 | 6
CN(CCNC(=O)c1ccc(CS(=O)(=O)c2c(Cl)cccc2Cl)o1)CCc1ccccc1 | -7 | -5 | . | 65* | 6 | -1
CC(=O)Nc1ccc(-c2sc(Nc3cccc4ccccc34)n[n+]2-c2ccccc2)cc1 | 3 | 2 | . | 15 | -2 | 4
S=c1[nH]c2ccc(Cc3ccc4[nH]c(=S)[nH]c4c3)cc2[nH]1 | 3 | 5 | . | 4 | 3 | 1
O=C(NNC(=S)NC(=O)c1sc2ccccc2c1Cl)c1ccc(Cl)cc1 | 96* | -3 | 30 | -11 | -3 | -1
Brc1ccc(C2=CC(c3cccs3)n3ncnc3N2)cc1 (centres undefined) | 5 | 4 | 68* | 24 | -47 | -113
